Our source for the binding signal values is article PMC12864922, “TDP-43 directly inhibits mRNA accumulation in neurites through modulation of mRNA stability”.

B1: ENSMUSG00000058297.291|Spock2|95:100 (ssRNA)
RNA: GGGAGUUCUACAGUCCGACGAUCGCUUCGAUAUCCGCAUGCUAAGAGAGAGAGAGAAAGAGAGAGAGAAUGAGAGAGAAUGAGAGAGAGAAUACCCGAGGGCCACCCUGAUGCCCAGGAAGAGUGAGGGCAGCCCCCACACACGUGGAAGAGGCUGGGCAGCUAGCUACUGGGGACCUUGUGCUGAGGCUUCCAGGACAAAGCCCCAGUCUGGCUCUCCCCCAGCCUCUCAGGGGCACUGGCUGGUCACAUCCACUGAGUAUUGAUCGGUUGGACUUUAGGGAAGAGCCUCCUCCUUCCCAUUCUCUUGCGGUCGCACUAGUGUGGAAUUCUCGGGUGUCAAGG
B2: ENSMUSG00000058297.294|Spock2|77:82 (ssRNA)
RNA: GGGAGUUCUACAGUCCGACGAUCGCUUCGAUAUCCGCAUGCUAAGAGAGAAUGAGAGAGAAUGAGAGAGAGAAUACCCGAGGGCCACCCUGAUGCCCAGGAAGAGUGAGGGCAGCCCCCACACACGUGGAAGAGGCUGGGCAGCUAGCUACUGGGGACCUUGUGCUGAGGCUUCCAGGACAAAGCCCCAGUCUGGCUCUCCCCCAGCCUCUCAGGGGCACUGGCUGGUCACAUCCACUGAGUAUUGAUCGGUUGGACUUUAGGGAAGAGCCUCCUCCUUCCCAUUCCUUUCUGCCACCCUGGACUCUUGCGGUCGCACUAGUGUGGAAUUCUCGGGUGUCAAGG
B3: ENSMUSG00000058297.292|Spock2|89:94 (ssRNA)
RNA: GGGAGUUCUACAGUCCGACGAUCGCUUCGAUAUCCGCAUGCUAAGAGAGAAAGAGAGAGAGAAUGAGAGAGAAUGAGAGAGAGAAUACCCGAGGGCCACCCUGAUGCCCAGGAAGAGUGAGGGCAGCCCCCACACACGUGGAAGAGGCUGGGCAGCUAGCUACUGGGGACCUUGUGCUGAGGCUUCCAGGACAAAGCCCCAGUCUGGCUCUCCCCCAGCCUCUCAGGGGCACUGGCUGGUCACAUCCACUGAGUAUUGAUCGGUUGGACUUUAGGGAAGAGCCUCCUCCUUCCCAUUCCUUUCCUCUUGCGGUCGCACUAGUGUGGAAUUCUCGGGUGUCAAGG
B4: ENSMUSG00000061578.830|Ksr2|59:63;101:105;176:180 (ssRNA)
RNA: GGGAGUUCUACAGUCCGACGAUCGCUUCGAUAUCCGCAUGCUAAUAGAAACAGCAUUCUGGCUCACAGUUUCAAAGGGCUCAGUCCAUAGCUGCCUGACUCACACAUUCUAGGCCUUUCUUGAGGCAAGUGUUCAUCAUGAUACACACAGGGUGAGGAGGAGUUUCUUCAUGGCAAACAGGAAGCAAAGAGCAAUACAGGAAAAGGUCAGGGGUGAGAACACACAUUGCCACUUCCUCCAGCUAGGACCUUUGAGCAUCACAUUGUGAAGCCAUCCAGGGACUUGGGGGUUAGGUCAGAGGUACUCUUGCGGUCGCACUAGUGUGGAAUUCUCGGGUGUCAAGG
B5: ENSMUSG00000032194.214|Kank2 (ssRNA)
RNA: GGGAGUUCUACAGUCCGACGAUCGCUUCGAUAUCCGCAUGCUAUUGUUGUUGUUUCUUUGUUUCUUUUCUUCAUAAAGAAGAAAAAGGAAACAACUUCUAGAUGUGCCUUGCGAUAGGGAGGACUUUGUCCUCUCAAGUCUCCCUGUCGUAUCCAGAUCACAGCUGAACCCACUGGGCCUUGGCGCCAAACCUCAGCAGGGCAGCAUUGAGACUCAUGGACUAAAGGAAAGUGUUCACUCUUCUAGACAAGUGGGUCUCUUGGUUUGAUGGAGUCUUACUCCGCUUGAGUUUUGUAGAAGGGGCUCUUGCGGUCGCACUAGUGUGGAAUUCUCGGGUGUCAAGG
B6: ENSMUSG00000029636.67|Wasf3|73:79;237:241 (ssRNA)
RNA: GGGAGUUCUACAGUCCGACGAUCGCUUCGAUAUCCGCAUGCUACCAUCCUGAUUUGGUGGGCUUGCCACGUAUCUGCGCAGCUGCCCCACGUCAGCUCUCUGCAAGAUCACUGGCACACACACUCAGUGAUGUCUUCCAACCAGUGGGUGAUACGUUUUCCUGUUUCUUCCCUUUGCAAAUUGAAUUCCAGGUAGAUAUGGUUGUAGAGGGGAAAGUUUAACAAAUCAGAAUGAAAUGUUUGUCUGUUUGCACACUGGGCCUGGUGGCCUCCAAGGAAAACACAACGAUCGUUUGCUUUCUCUCUCUUGCGGUCGCACUAGUGUGGAAUUCUCGGGUGUCAAGG
B7: ENSMUSG00000061578.1419|Ksr2|3:7;229:233 (ssRNA)
RNA: GGGAGUUCUACAGUCCGACGAUCGCUUCGAUAUCCGCAUGCUAAUCAUACAUCUUGAUUCUCCAUUUUCCUUCUGGACCACAUGUCUCUUCCUUUUCCUUUUUAGAUCUGUCUUGCUCUCUGUCUCUCUCACUCAUUGCCAACAUGUUGCUGGGAAAGAAUAUUUGAUUUAGAUGCCAAUCAGGAAGGCAAGUAGGAUGGAUGGAUGAGUGAGUGGAUAGGUAGGUAUAUAAAUGGAUGGAUGGGUGAUGGAUGGGUAAAUGAAUGGAUAGCAUACUGAAUGAAUGGAUGAUGGAUGAAUGGACUCUUGCGGUCGCACUAGUGUGGAAUUCUCGGGUGUCAAGG
B8: ENSMUSG00000029636.451|Wasf3 (ssRNA)
RNA: GGGAGUUCUACAGUCCGACGAUCGCUUCGAUAUCCGCAUGCUAUGGAUGAGUGGAUGGAUAAUAGGUUGAUGGGUGGAUAGGUAGAUGAGUGAAUAGAUAGAUAUAGAUCAGUGGGAGGAUUGGAAAGUAGGUGAAUGAAUGGAUGGCAGAUAGAUGGAUCAAUUACAGAUGGAUGGAUGCAUGGAAUAGAUAGGUGGAUGGGUGGUGGCUAGAAGGUGCCUGAGUCUGCACAUCACUGCACUGAGAAGGCAAAUGAGUACAUUAUACUAUUAGCACCAAACCCCAAGCUUCAGUAUUUAGAUCUCUUGCGGUCGCACUAGUGUGGAAUUCUCGGGUGUCAAGG
B9: ENSMUSG00000029636.442|Wasf3 (ssRNA)
RNA: GGGAGUUCUACAGUCCGACGAUCGCUUCGAUAUCCGCAUGCUAGGUUGAGUGGGUGGAUUCAUGAUGGAUGGAUGGAUGGAUGGAUGGAUGGAUGGAUGGAUGAGUGGAUGGAUAAUAGGUUGAUGGGUGGAUAGGUAGAUGAGUGAAUAGAUAGAUAUAGAUCAGUGGGAGGAUUGGAAAGUAGGUGAAUGAAUGGAUGGCAGAUAGAUGGAUCAAUUACAGAUGGAUGGAUGCAUGGAAUAGAUAGGUGGAUGGGUGGUGGCUAGAAGGUGCCUGAGUCUGCACAUCACUGCACUGAGAAGCUCUUGCGGUCGCACUAGUGUGGAAUUCUCGGGUGUCAAGG

The full ranking holds about 9,900 sequences; the median of “r (bound/input frequency ratio)” is about 0.7, and the highest 2% start at about 6.5. The full list was thinned out, with the highest values kept by preference.

This experiment deals with TDP-43 (Homo sapiens, UniProt Q13148 1-414). In words: RNA Bind-n-Seq with designed 260-mer pool; 25 mM Tris-HCl, 150 mM KCl, 3 mM MgCl2, BSA (printed 500 mg/mL), 20 units/mL SUPERase IN; pH not stated; 500 nM RNA pool, 1 h, 4 C; TDP-43 5, 50, 500 nM; high values mean tight binding. As to conditions: protein: recombinant; tags: SBP (GST cleaved off with PreScission; pGEX-GST-SBP). The gist of the method: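 The incubation lasted 1 h at 4 °C and used 500 nM of an in vitro-transcribed 260-nt 3′ UTR oligo pool with recombinant SBP-tagged TDP-43 at 5, 50 or 500 nM immobilized on streptavidin beads. It took place in 25 mM Tris-HCl, 150 mM KCl, 3 mM MgCl2, BSA and SUPERase IN. Bound RNA was washed, eluted with biotin, converted to cDNA, PCR-amplified and sequenced to give R, each oligo's normalized abundance in the bound sample divided by that in input. Two independent protein batches provided the duplicates.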
Sequence of TDP-43 (Q13148 whole entry): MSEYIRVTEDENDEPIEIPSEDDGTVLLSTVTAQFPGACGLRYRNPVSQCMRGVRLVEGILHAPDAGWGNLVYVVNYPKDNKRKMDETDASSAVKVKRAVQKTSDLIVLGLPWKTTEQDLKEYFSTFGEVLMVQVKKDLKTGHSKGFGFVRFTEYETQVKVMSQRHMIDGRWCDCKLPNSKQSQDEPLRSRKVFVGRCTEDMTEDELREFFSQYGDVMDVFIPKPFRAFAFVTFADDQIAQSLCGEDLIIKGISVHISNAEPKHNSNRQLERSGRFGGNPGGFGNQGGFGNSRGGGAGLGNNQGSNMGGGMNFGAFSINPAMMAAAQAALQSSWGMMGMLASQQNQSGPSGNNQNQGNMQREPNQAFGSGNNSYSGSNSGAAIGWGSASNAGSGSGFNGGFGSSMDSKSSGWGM
Turning to B1, the binding signal is 8.71 R (bound/input frequency ratio). Turning to B2, the binding signal was 2.62 R (bound/input frequency ratio). In the case of B3 it was 5.57 R (bound/input frequency ratio).

For B4, the binding signal was 0.325 R (bound/input frequency ratio). As for B5, the figure is 0.273 R (bound/input frequency ratio); as for B6, 1.65 R (bound/input frequency ratio). As for B7, the figure is 2.26 R (bound/input frequency ratio); as for B8, 4.65 R (bound/input frequency ratio). As for B9, the figure is 5.86 R (bound/input frequency ratio).
